HCV inh – qHTS Assay for Inhibitors of Hepatitis C Virus (HCV). Potency, µM (top dose mostly 41.8 µM), inactives show top-dose activity change, negative = inhibition, usual class: inhibitors. Huh7.5.1 HCVcc-Cre infection, luciferase reporter, 44 h. hit rate 3.4% among 340,000
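Compounds are dispensed onto cells plated 4 h earlier at 1,000 per well, with HCVcc-Cre virus (about 0.5 moi) added next. Following 44 h of culture, luminescent signal is measured for 15 sec after 15 min with substrate at room temperature.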
MARV entry inh – qHTS for inhibitors of binding or entry into cells for Marburg Virus | Marburg virus pseudotyped entry inhibition, cell reporter | Potency, µM (highest dose often 37.8 µM), for inactives: top-dose activity change, negative = inhibition, actives largely listed as inhibitors | hit rate 1.8% among 300,000; calls by dose curve; tested in HEK293 cells
LASV entry inh – qHTS for Inhibitors of binding or entry into cells for Lassa Virus; Lassa virus pseudotype entry inhibition, cell reporter; Potency, µM (doses to about 37.9 µM), for inactives: at the highest dose activity change, negative = inhibition, usual class: inhibitors; hit rate 1.2% among 300,000; AID 540256, 2011; calls by dose curve; tested in HEK293 cells; further: nearly all actives have a fitted effect of over 50% in size
Sm TGR inh – qHTS Assay for the Inhibitors of Schistosoma Mansoni Peroxiredoxins; purified TGR, DTNB reduction, TNB absorbance 405 nm; Potency, µM (highest dose often 114 µM), inactives show at the highest dose activity change, negative = inhibition, usual class: inhibitors; hit rate 3% among 360,000; Schistosoma mansoni thioredoxin glutathione reductase (TGR), Q962Y6; further: nearly all actives have a fitted effect of over 60% in size
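First, TGR (20 nM dispensed) and NADPH were mixed with compound. Second, a 15 min room-temperature incubation followed. Third, further NADPH and then DTNB were added to start the reaction. Finally, TNB absorbance was monitored kinetically.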
RE007 growth inh – qHTS Assay for Inhibitors of the HIV-1 protein Vpr. hit rate 0.21% among 360,000. S. pombe RE007 Vpr strain, BacTiter-Glo ATP luminescence, 24 h. Potency, µM (top dose mostly 92.2 µM), inactives show at the top dose activity change, negative = less growth, hits mostly inhibitors; active means well fitted falling curve with a large enough effect; inconclusive means small, poorly fitted or top-dose-only effect; inactive means no such curve, though single readings can be large or run the other way; further: nearly all actives have a fitted effect of over 50% in size
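Fission yeast strain RE007, carrying one chromosomally integrated HIV-1 vpr copy, was seeded at OD 0.01 in PMG+AL medium with 23 nL pinned compound. After 24 h at 30 °C and 99% humidity, viability was read by BacTiter-Glo luminescence.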
FMDV inh – High Throughput Screening for Foot and Mouth Disease Virus Antivirals | FMDV antiviral cell-based qHTS | Potency, µM (doses to about 57.9 µM), for the others: at the highest dose activity change, negative = inhibition, hits mostly inhibitors | AID 1159524, 2015 | hit rate 1.2% among 410,000; calls by dose curve; tested in HEK293T cells; further: read-out not given here; nearly all actives have a fitted effect of over 45% in size
* hit, by the source's call; ? = inconclusive; · = no result shown; ! = a repeat was not active; [ ] = remark or other dose. Compounds with a hit are over-represented: about 7.2% of the library has one in this group of screens. Unless noted, the call rests on the fitted dose curve; in most records, active means well fitted curve in the direction sought with a large enough effect; inconclusive means small, poorly fitted or top-dose-only effect, or another doubt; inactive means no such curve, though single readings can be large; an effect the other way counts as inactive or inconclusive. On the % scale 0 is the no-effect control and ±100 the full control effect; potency means the concentration at half of the fitted maximal effect.

SMILES | HCV inh | MARV entry inh | LASV entry inh | Sm TGR inh | RE007 growth inh | FMDV inh
CCN(CC)C(=O)c1sc2c(c1C)c(=O)n(-c1ccccc1)c(=O)n2Cc1c(C)cc(C)cc1C | · | · | 20%[46.1 µM] | -5% | · | 21%
CCOc1ccc(C(=O)N2CCn3c2nc2ccccc23)cc1 | 12% | ? | ? | 45µM* | 1% | 21%
CN(C)c1ccc(CNC(=O)C(Cc2ccccc2)NS(=O)(=O)c2ccc3c(c2)oc(=O)n3C)cc1 (configuration not stated) | · | ? | 0%[46.1 µM] | 0% | · | 3%
O=C(O)CC1c2ccccc2CCN1S(=O)(=O)c1ccccc1 (configuration not stated) | 16% | 7%[46.1 µM] | 9% | · | 22% | 9%
COc1ccccc1N1CCN(C(=O)c2ccc(CS(=O)(=O)c3ccccc3OC)o2)CC1 | -3% | 6% | 1% | 28µM* | 11% | ?
CC#C[C@]1(O)CC[C@H]2[C@@H]3CCC4=CC(=O)CCC4=C3[C@@H](c3ccc(N(C)C)cc3)C[C@@]21C | 35µM*! | 10µM*! | 8.2µM*! | 0% | -10%[18.4 µM] | -23%
Cc1cc(C)c2nc(C)cc(Nc3ccc(C(=O)N(C)C)cc3)c2c1 | 6% | · | · | -2% | 4% | 1%
Cc1[nH]c2ccc(C(=O)NCCc3ccccc3Cl)cc2c1C | · | · | -16%[46.1 µM] | -1% | · | 38%
O=C(O)c1cccc(Nc2cc(Cl)c3nonc3c2[N+](=O)[O-])c1 | 2% | 3% | -1% | 0.35µM* | -11% | 6%
CCOC(=O)C1CCCN(S(=O)(=O)c2ccc(C)cc2)C1 (configuration not stated) | 15% | ? | -6% | -5% | 0% | 0%
CC(C)(C)OC(=O)N1CCC[C@@H]1C(O)(c1ccccc1)c1ccccc1 | · | -13%[14.2 µM] | · | · | · | ·
CCC(=O)N1CCc2cc(CNS(=O)(=O)c3ccc(NC(=O)CC(C)C)cc3)ccc21 | · | · | 3%[46.1 µM] | 6% | · | -21%
CCc1ccc(C2Sc3ccccc3NC3=C2C(=O)c2ccccc23)cc1 (configuration not stated) | · | ? | ? | 11% | · | 54%
COc1c(Cl)cc(Cl)cc1/C=C/C(=O)c1ccc(NC(=O)c2cccs2)cc1 | 14µM* | 11µM* | ? | -7% | ? | 0%
COc1cc(CN2CCc3nc(N4CCN(c5ccccn5)CC4)ncc3C2)cc(OC)c1OC | · | · | ? | 0% | · | ?
CCOc1ccc(NC(=O)CN2CCN(CC(=O)c3ccc(OCC)cc3)CC2)cc1 | 1% | -2% | ? | 22µM* | -18% | 1%
CCN(CC)CC(=O)Nc1sc(C)cc1C(=O)c1ccccc1 | 8.9µM* | ? | -11% | -12% | -9% | -27%
Cc1cc(C(=O)NCc2nc(-c3cccc(NC(=O)c4cc(C)oc4C)c3)oc2C)nc(C)n1 | · | · | · | · | · | -21%
COc1cc(C(=O)Nc2ccc(S(=O)(=O)NC(C)(C)C)cc2)cc(OC)c1OC | 13µM* | 0% | -1% | -11% | 2% | 39%
COC(=O)C1=C(c2ccc(Cl)c(C(F)(F)F)c2)C[C@@H]2CC[C@H]1N2C(=O)N1CCOCC1 | ? | · | · | -14% | -21% | -11%
COc1ccc(C2CC(=O)N3CN(C4CCCCC4)CSC3=C2C#N)cc1 (configuration not stated) | · | 25%[46.1 µM] | 5%[46.1 µM] | 7.9µM* | · | -14%
CC(NC(=O)Cn1c(-c2cccs2)cc2cc(F)ccc21)c1ccccc1 (configuration not stated) | · | · | -17%[46.1 µM] | 0% | · | -22%
Cc1cc2oc(=O)cc(-c3cc4ccccc4o3)c2cc1OC(=O)N(C)C | 5µM* | 3%[46.1 µM] | -23%[46.1 µM] | -26% | -16% | -28%
Cc1nc2ccccc2c(=O)n1-c1ccccc1C(F)(F)F | 1% | 9% | -2% | -1% | 10% | ·
COc1ccc(-c2nc(CS(=O)CC(=O)NCc3ccc(Cl)cc3)c(C)o2)cc1 (configuration not stated) | ? | · | · | ? | 5% | -18%
SMILES | HCV inh | MARV entry inh | LASV entry inh | Sm TGR inh | RE007 growth inh | FMDV inh
O=c1c2c3c(sc2[nH]c(=S)n1Cc1ccco1)CCC3 | 9% | · | · | 14µM* | -6% | 1%
CCCCc1nc2ccccc2c(NC(=O)CNC(C)(C)C)c1CCC | ? | 2%[46.1 µM] | 15% | 9% | 5% | -19%
COc1cccc2oc(-c3ccco3)cc(=O)c12 | -25% | -9% | -3% | 7.9µM* | -3% | ?
CCN(CC)CCOC(=O)c1ccc(NC(=O)CCCN2C(=O)/C(=C\c3cccs3)SC2=S)cc1 | 10µM* | · | · | 0% | -1% | -22%
CCCn1c2c(c(O)c(C(=O)Nc3ncccc3O)c1=O)CCCC2 | 4% | 13% | 0% | -7% | -3% | -11%
Cc1c(C(=O)NC2CCCCCC2)sc2ncnc(NCC3CCCO3)c12 (configuration not stated) | · | · | · | · | · | -9%
COc1ccc(N(C(=O)/C=C/C(=O)Nc2cc(C)on2)C(C(=O)NC2CCCC2)c2ccccc2C)cc1 (configuration not stated) | ? | 9.2µM* | ? | -7% | 2% | 20%
O=C(N/N=C\c1cc(Cl)ccc1O)c1ccc(S(=O)(=O)N2CCCCC2)cc1 | 3.5µM* | ? | ? | 0% | -23% | -22%
CCOc1ccccc1C(=O)NC1CCN(CC(=O)Nc2cc(OC)ccc2OC)CC1 | 11µM* | · | · | -6% | -8% | -23%
COc1cccc(CNC(=O)c2c(OC)cc(=O)n3c2CCN(C(=O)c2ccc(C)nc2)CC3)c1 | · | · | · | · | · | -12%
COC(=O)c1c(NC(=O)COc2ccc(Cl)cc2C)sc2c1CCCCC2 | · | · | 8%[46.1 µM] | -15% | · | -16%
O=C(N/N=C/c1cc(Br)c(Br)o1)c1ccc2c(c1)OCCO2 | ? | ? | -15% | 11µM* | -15% | 5%
Cc1occc1-c1nnc(SCC(=O)c2ccc(F)cc2)n1Cc1ccco1 | ? | 0% | -12% | 22µM* | -4% | -4%
CC1CCCCN1C(=O)Cn1ncc2c3ccccc3n(Cc3ccccc3F)c2c1=O (configuration not stated) | · | 10%[46.1 µM] | -22%[46.1 µM] | 6% | · | -23%
Nc1ccccc1C(=O)OCCOc1ccccc1 | 5% | 10µM* | ? | -2% | -12% | -31%
COc1ccc(OC)c(-c2csc(NC(=O)CSCc3c(C)noc3C)n2)c1 | 11µM* | ? | ? | 1% | 19% | -19%
Cc1ccccc1NS(=O)(=O)c1cc(C(=O)Nc2cccnc2)ccc1C | 32µM* | ? | -21% | -8% | -8% | 14%
CCC(CO)Oc1cc(NCc2ccccc2C(F)(F)F)c2ncn(C(C)C)c2c1 (configuration not stated) | 1.3µM* | · | · | · | -9% | -21%
COc1ccccc1C(CNC(=O)c1oc2ccccc2c1C)N1CCCC1 (configuration not stated) | -3% | -63% | -26% | 32µM* | -11% | -7%
Cc1ccc(/C=c2/sc3nnc(-c4ccccc4Cl)n3c2=O)o1 | 12% | ? | 2% | 40µM* | 6% | -5%
COc1ccc(N2C(=O)C(CN3CCN(C)CC3)C2c2ccccc2)cc1 (configuration not stated) | 35µM* | ? | 0% | · | 6% | -16%
